The record followed here is PubChem BioAssay (Tox21).

The target in test [1] is Progesterone receptor (Homo sapiens) (UniProt P06401). The experiment in a line: qHTS assay to identify small molecule agonists of the progesterone receptor (PR) signaling pathway (AID 1346784; calls by dose curve; note: nearly all actives have a fitted effect of over 30% in size). In short, it runs like this: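 Compounds were tested for PR agonism in HEK 293T cells bearing a beta-lactamase gene under UAS control. Treatment lasted 16 hr at 37C; signal came from fluorescence of a FRET substrate.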
In general terms: In qHTS, concentration-response curves come from the screen itself.

Test [2] is described as follows: qHTS assay to identify small molecule antagonists of the progesterone receptor (PR) signaling pathway - cell viability counter screen (AID 1346798). Note: series mostly up to about 92 µM; nearly all actives have a fitted effect of over 50% in size. The method in brief:
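Following a 4 hr attachment, PR-UAS-bla HEK293T cells in charcoal-stripped FBS medium were exposed to compounds with R5020 for 16 hr; CellTiter-Glo was added and luminescence read after 30 min at room temperature.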

The nature of test [3]: qHTS assay to identify small molecule agonists of the progesterone receptor (PR) signaling pathway - cell viability counter screen (AID 1346799; calls by dose curve; note: nearly all actives have a fitted effect of over 45% in size). The method in brief: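 Here, 3,000 PR-UAS-bla HEK293T cells per well were treated with compounds for 16 hr after a 6 hr preincubation at 37C and 5% CO2; cell viability is the CellTiter-Glo luminescence signal.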
Test [4] in a line: qHTS assay to identify small molecule antagonists of the TGF-beta/Smad signaling pathway - cell viability counter screen (AID 1346824). Note: nearly all actives have a fitted effect of over 50% in size. The method in brief: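 Cytotoxicity counter-screen run in the same wells as the beta-lactamase Smad reporter read: CellTiter-Glo luminescence after 30 min at room temperature. HEK 293T SBE-bla cells had 5 hr compound exposure at 37 C with TGF-beta1 (0.25 ng/mL stock).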

A short description of test [5]: qHTS assay to identify small molecule agonists of the TGF-beta/Smad signaling pathway - cell viability counter screen (AID 1346829). Note: top concentration of the series differs between compounds; nearly all actives have a fitted effect of over 45% in size. In short, it runs like this:
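Cytotoxicity counter screen: CellTiter-Glo luminescence (30 min, room temperature) measured in the SBE-bla HEK 293T reporter wells after 5 hr compound treatment at 37 C and the 2 hr substrate step.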

A short description of test [6]: qHTS assay to identify small molecule agonists of the TGF-beta/Smad signaling pathway (AID 1346859; active = well fitted activation curve with a large enough effect in the signal ratio in the repeat runs, not every such curve was filed as active; the % refers to the signal ratio; note: series mostly up to about 77 µM). In short, it runs like this:
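Each well held 4,000 SBE-bla HEK 293T cells incubated overnight before compound addition; 5 hr later the cleavable FRET substrate went on for 2 hr at room temperature, and fluorescence was read at two emissions.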

Test [7] addresses Thyrotropin-releasing hormone receptor (Homo sapiens) (UniProt P34981). The experiment in a line: qHTS assay to identify small molecule antagonists of the thyrotropin-releasing hormone receptor (TRHR) signaling pathway (AID 1346877; active = well fitted inhibition curve with a large enough effect in the repeat runs, not every such curve was filed as active; note: series mostly up to about 51 µM). In short, it runs like this:
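Intracellular calcium fluorescence, read kinetically every second over 3 min, reports TRH-evoked signalling in HEK293 cells carrying TRHR. Test compounds were added 5 min ahead of a 1 nM TRH challenge.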

For test [8] the target is unchanged. The experiment in a line: qHTS assay to identify small molecule agonists of the thyrotropin-releasing hormone receptor (TRHR) signaling pathway (AID 1346891; calls by dose curve; note: series mostly up to about 58 µM). In short, it runs like this:
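Screening of agonists relied on calcium signalling in HEK293 cells expressing human TRHR: dye loading 2 h at 37 °C preceded compound addition and a 3-min fluorescence time course.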

Test [9] is described as follows: Human pregnane X receptor (PXR) small molecule agonists, qHTS cell viability counter screen (AID 1346977). Note: nearly all actives have a fitted effect of over 50% in size. Note: potency is the fitted concentration of half-maximal effect. In short, it runs like this: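 Tox21 qHTS format; PXR-Luc HepG2, 2,000/well, charcoal-stripped FBS 5%. Cpd exposure 24hr. Read: CellTiter-Fluor fluorescence, multiplexed with luciferase.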
A short description of test [10]: Caspase-3/7 induction in HepG2 cells by small molecules, qHTS assay (AID 1346978). Note: nearly all actives have a fitted effect of over 15% in size. The method in brief: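 Caspase-3/7 induction was measured by Caspase-Glo 3/7 luminescence (30 min, room temperature) after a 17 hr compound exposure of wild-type HepG2 cells seeded at 2,000 per well and pre-incubated 5 hr.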
Test [11] in a line: Caspase-3/7 induction in CHO-K1 cells by small molecules, qHTS assay (AID 1346980). Note: nearly all actives have a fitted effect of over 15% in size. In short, it runs like this: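 Luminescent Caspase-Glo 3/7 read (30min, room temperature) quantified apoptosis induction. Cells were wild-type CHO-K1, treated with compound for 17hr at 37 C and 5% CO2.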
The nature of test [12]: Caspase-3/7 induction in HepG2 cells by small molecules, qHTS cell viability counter screen (AID 1346981). Note: nearly all actives have a fitted effect of over 30% in size. Note: potency is the fitted concentration of half-maximal effect. In short, it runs like this:
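HepG2, WT, 2,000 cells/well; 5 hr pre-incubation 37 C/5% CO2; compound pin-transferred from DMSO; 16 hr exposure; CellTiter-Fluor, 1 hr; fluorescence read.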

In test [13] the target is Nuclear receptor subfamily 1 group I member 2 (Homo sapiens) (UniProt O75469). As to the kind of experiment: Human pregnane X receptor (PXR) small molecule agonists, qHTS assay (AID 1346982). Note: nearly all actives have a fitted effect of over 35% in size. In short, it runs like this:
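Luciferase signal from ONE-Glo (30 min, room temperature) measured activation of hPXR-driven CYP3A4 reporter expression in PXR-Luc HepG2 cells treated with compounds for 24 hr at 37 C.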

For test [14], the target named is Nuclear receptor subfamily 1 group I member 2 (Rattus norvegicus) (UniProt Q9R1A7). As to the kind of experiment: Rat pregnane X receptor (rPXR) activation by small molecules, qHTS assay (AID 1346983). Note: nearly all actives have a fitted effect of over 20% in size. Particulars: rPXR luciferase reporter cells, One-Glo luminescence, 24 h; max activation: active compounds read high. The method in brief:
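Luminescent readout (One-Glo luciferase, 30 min room temperature) followed 24 hr compound treatment at 37 C of rPXR cells plated 2,000 per well and preincubated 5hr; qHTS format with compounds delivered in DMSO.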

Test [15] has as its target Nuclear receptor subfamily 1 group I member 2 (Homo sapiens) (UniProt O75469). The experiment in a line: CYP3A4 induction through human pregnane X receptor (PXR) by small molecules, qHTS assay (AID 1346984). Note: nearly all actives have a fitted effect of over 40% in size. Note: potency is the fitted concentration of half-maximal effect. In short, it runs like this:
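Luminescence readout: luciferase signal after One-Glo (30 min, room temperature), following 3 h at 37C with 3uM final Luciferin-IPA P450 substrate. Cells were DPX-2 (HepG2, PXR/CYP3A4-luc co-transfected) dosed for 24 h.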

Test [16] shares this target. The experiment in a line: Human pregnane X receptor (PXR) activation by small molecules, qHTS assay (AID 1346985). Note: nearly all actives have a fitted effect of over 40% in size. In short, it runs like this: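 DPX-2 cells (HepG2 co-transfected with a PXR response element and a CYP3A4-promoter luciferase construct) were seeded at 2,000 per well, rested 5 hr at 37C, then exposed to DMSO-dissolved compounds for 24 hr. Activation was read as luciferase luminescence.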

For test [17], the target named is Cytochrome P450 2D6 (Homo sapiens) (UniProt P10635). As to the kind of experiment: Cytochrome P450 Family 2 Subfamily D Member 6 (CYP2D6) small molecule antagonists: luciferase reporter qHTS assay (AID 1671196). Note: nearly all actives have a fitted effect of over 50% in size. Note: potency is the fitted concentration of half-maximal effect. The method in brief:
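Read-out is luminescence from luciferin formed by CYP2D6 turnover of a proluciferin substrate, recorded as relative luminescence units. Reactions ran 1 h at room temperature after NADPH regeneration solution was added.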
(In general: In a reporter assay the amount or activity of a reporter protein is the signal.)

The target in test [18] is Cytochrome P450 2C19 (Homo sapiens) (UniProt P33261). As to the kind of experiment: Cytochrome P450 Family 2 Subfamily C Member 19 (CYP2C19) small molecule antagonists: luciferase reporter qHTS assay (AID 1671197). Note: nearly all actives have a fitted effect of over 65% in size. Note: potency is the fitted concentration of half-maximal effect. The method in brief:
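Luminescent readout of CYP2C19 activity: luciferin product detected 20 min after adding detection reagent. Before that, compound and enzyme-substrate mix preincubated 10 min at room temperature; NADPH-regenerating system started a 1 h, 37C reaction. Ketoconazole as positive control.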

Test [19] in a line: Caspase-3/7 induction in CHO-K1 cells by small molecules, qHTS cell viability counter screen (AID 1346979). Note: nearly all actives have a fitted effect of over 35% in size. Note: potency is the fitted concentration of half-maximal effect. The method in brief: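 CellTiter-Fluor viability check, qHTS format: wild-type CHO-K1, 16hr compound treatment, 1hr reagent incubation, fluorescence read.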

“And” between values parts separate entries of the source, which are not always exact repeats. Equal entries are not always repeated. Values without a mark were called inactive. Records with an inconclusive call do not appear. The source made the active and inactive calls. Unless noted, calls come from the whole dose curve; as a rule, active = well fitted curve in the direction sought with a large enough effect in the repeat runs; inconclusive = weak or mixed curves; inactive = no such curve, though single readings can be large; an effect the other way counts as inactive or inconclusive.
% is set by controls: 0 for no effect and ±100 for the full control effect.

Sequence of Nuclear receptor subfamily 1 group I member 2 (Homo sapiens) (O75469 whole entry, looked up): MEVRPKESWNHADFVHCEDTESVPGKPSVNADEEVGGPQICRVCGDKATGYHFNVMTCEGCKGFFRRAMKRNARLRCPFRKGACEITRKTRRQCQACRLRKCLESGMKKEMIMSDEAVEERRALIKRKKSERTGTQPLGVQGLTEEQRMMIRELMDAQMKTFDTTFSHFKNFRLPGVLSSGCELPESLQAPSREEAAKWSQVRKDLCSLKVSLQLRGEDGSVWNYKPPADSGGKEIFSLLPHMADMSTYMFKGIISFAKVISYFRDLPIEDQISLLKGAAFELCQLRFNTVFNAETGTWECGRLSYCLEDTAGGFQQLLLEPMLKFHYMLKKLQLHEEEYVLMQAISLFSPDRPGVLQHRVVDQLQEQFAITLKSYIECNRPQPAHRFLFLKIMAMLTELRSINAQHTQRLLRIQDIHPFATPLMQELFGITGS
Sequence of Nuclear receptor subfamily 1 group I member 2 (Rattus norvegicus) (Q9R1A7 whole entry, looked up): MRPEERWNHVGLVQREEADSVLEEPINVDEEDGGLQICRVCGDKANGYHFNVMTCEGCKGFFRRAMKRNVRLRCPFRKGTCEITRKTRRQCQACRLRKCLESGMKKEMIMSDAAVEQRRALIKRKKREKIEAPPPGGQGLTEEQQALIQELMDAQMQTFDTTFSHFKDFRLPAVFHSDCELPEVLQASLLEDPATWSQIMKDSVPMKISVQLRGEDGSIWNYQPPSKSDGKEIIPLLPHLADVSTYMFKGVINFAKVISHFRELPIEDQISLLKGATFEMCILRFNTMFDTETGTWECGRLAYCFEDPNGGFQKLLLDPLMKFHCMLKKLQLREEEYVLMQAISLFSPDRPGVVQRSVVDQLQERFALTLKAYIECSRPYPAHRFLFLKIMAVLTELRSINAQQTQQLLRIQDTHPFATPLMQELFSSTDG
Sequence of Cytochrome P450 2C19 (Homo sapiens) (P33261 whole entry, looked up): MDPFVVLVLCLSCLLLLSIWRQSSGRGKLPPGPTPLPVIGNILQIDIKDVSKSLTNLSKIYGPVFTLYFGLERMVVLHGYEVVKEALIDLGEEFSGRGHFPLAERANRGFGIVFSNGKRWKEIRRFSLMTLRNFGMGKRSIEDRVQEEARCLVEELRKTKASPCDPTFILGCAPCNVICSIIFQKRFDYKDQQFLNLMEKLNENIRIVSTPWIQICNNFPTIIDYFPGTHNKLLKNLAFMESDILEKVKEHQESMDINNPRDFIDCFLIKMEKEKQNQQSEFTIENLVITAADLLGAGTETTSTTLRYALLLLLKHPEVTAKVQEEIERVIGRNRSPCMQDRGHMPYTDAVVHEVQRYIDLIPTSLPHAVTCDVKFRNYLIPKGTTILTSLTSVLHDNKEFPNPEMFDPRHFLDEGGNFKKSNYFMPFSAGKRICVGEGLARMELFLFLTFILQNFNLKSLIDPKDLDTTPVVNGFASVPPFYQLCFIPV
Sequence of Progesterone receptor (Homo sapiens) (P06401 whole entry, looked up): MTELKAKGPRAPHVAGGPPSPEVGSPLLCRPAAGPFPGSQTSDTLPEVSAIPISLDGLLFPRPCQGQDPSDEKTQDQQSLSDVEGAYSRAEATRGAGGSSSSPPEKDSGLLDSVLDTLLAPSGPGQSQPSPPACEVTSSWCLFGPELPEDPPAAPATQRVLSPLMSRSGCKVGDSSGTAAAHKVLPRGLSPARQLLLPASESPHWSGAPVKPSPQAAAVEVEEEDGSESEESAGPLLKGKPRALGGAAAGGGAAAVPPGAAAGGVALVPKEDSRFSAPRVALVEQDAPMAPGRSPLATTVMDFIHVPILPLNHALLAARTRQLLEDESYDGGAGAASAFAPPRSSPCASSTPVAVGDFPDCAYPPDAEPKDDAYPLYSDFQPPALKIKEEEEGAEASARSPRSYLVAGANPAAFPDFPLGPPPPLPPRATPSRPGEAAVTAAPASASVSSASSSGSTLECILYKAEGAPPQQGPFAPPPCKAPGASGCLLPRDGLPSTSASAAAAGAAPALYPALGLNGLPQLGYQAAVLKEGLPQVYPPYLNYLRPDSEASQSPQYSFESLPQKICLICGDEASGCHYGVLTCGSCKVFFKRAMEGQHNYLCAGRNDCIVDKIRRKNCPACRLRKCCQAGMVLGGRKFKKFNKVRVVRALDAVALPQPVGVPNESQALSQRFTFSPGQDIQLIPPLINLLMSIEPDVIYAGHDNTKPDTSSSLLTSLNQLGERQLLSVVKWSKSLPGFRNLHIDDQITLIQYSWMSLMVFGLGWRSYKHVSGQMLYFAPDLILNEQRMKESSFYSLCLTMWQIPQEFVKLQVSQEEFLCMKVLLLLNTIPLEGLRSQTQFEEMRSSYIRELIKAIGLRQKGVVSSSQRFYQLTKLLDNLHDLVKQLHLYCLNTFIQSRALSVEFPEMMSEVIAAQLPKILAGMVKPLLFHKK
Sequence of Thyrotropin-releasing hormone receptor (Homo sapiens) (P34981 whole entry, looked up): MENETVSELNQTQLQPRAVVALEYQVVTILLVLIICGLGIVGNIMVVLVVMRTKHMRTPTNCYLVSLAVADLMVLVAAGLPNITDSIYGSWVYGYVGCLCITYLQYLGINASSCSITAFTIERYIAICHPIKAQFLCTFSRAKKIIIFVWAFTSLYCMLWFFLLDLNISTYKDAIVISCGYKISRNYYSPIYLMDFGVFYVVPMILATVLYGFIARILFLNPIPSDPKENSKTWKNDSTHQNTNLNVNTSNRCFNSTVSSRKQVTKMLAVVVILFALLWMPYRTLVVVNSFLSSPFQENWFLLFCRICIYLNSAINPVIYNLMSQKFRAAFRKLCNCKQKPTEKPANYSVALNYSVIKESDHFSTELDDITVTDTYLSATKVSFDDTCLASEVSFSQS
Sequence of Cytochrome P450 2D6 (Homo sapiens) (P10635 whole entry, looked up): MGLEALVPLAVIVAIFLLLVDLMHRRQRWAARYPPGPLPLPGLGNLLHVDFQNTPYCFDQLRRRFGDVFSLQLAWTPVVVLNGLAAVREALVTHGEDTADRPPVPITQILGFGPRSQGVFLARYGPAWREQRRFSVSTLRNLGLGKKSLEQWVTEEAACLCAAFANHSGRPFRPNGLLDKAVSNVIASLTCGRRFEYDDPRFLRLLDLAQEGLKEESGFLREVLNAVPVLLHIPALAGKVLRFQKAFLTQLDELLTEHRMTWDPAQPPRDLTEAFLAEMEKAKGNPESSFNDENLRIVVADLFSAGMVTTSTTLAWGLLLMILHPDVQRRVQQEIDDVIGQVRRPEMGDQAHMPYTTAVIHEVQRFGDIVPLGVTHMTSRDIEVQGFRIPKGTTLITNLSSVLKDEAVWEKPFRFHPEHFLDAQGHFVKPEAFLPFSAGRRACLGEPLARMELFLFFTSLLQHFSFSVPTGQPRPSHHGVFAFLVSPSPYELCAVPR

On to `Cc1c(C(=O)O)c(O)cc2c1C(=O)c1c(O)c([C@@H]3O[C@H](CO)[C@@H](O)[C@H](O)[C@H]3O)c(O)c(O)c1C2=O`, for which the Potency result in test [1], in test [2], in [3], in test [4], in [5] and in test [7] was “inactive” throughout. In addition, the Potency entry in test [8], in [10], in [11], in test [13] and in [15] was “inactive” each time. In addition, the compound was classed as inactive in test [6] and in test [16]. For the same compound, the Potency was 11.2 µM (active) and 13.7 µM (active) and 23.7 µM (active) in [9]; 18.9 µM (active) and 15.4 µM (active) and 26.6 µM (active) in test [12]; 31 µM (active) and 39.9 µM (active) in test [17]; 39 µM (active) in test [18]. The max activation in [14] is -3.66%.
Turning to `CCCc1cc(=O)[nH]c(=S)[nH]1`, the Potency entry in test [1], in test [2], in test [3], in test [4], in test [5] and in [7] was “inactive” in each case. The Potency entry in [8], in test [9], in [10], in test [19], in test [11] and in [12] was “inactive” throughout. The Potency entry in [15], in test [17] and in [18] was “inactive” each time. Further, the outcome in [6] and in [16] was inactive. In [14], the max activation was -3.01%.
Regarding `CNNCc1ccc(C(=O)NC(C)C)cc1`, the Potency entry in test [1], in test [2], in [3], in test [4], in [5] and in test [7] was “inactive” each time. For the same compound, the Potency entry in test [8], in test [9], in test [10], in [11] and in [12] was “inactive” throughout. In test [6], the compound was classed as inactive. Besides, the max activation in [14] is -1.77%.
Regarding `Nc1c(N=Nc2ccc(-c3ccc(N=Nc4cc(S(=O)(=O)O)c5ccccc5c4N)cc3)cc2)cc(S(=O)(=O)O)c2ccccc12`, the Potency result in test [1], in [2], in [3], in test [4], in test [5] and in test [10] was “inactive” in each case. In addition, in [11], the Potency entry was “inactive”. Besides, the compound was called inactive in test [6] and in [16]. Besides, the Potency in [9] is 8.63 µM (active); in [19], 12.2 µM (active); in [12], 17.2 µM (active); in [15] it was 22.4 µM (active); in test [17], 35.6 µM (active); in test [18], 71 µM (active). For the same compound, in test [14], the max activation was -6.72%.
For `CCCCC(CC)C(=O)O` (centres undefined), the Potency entry in test [1], in test [2], in [3], in test [4], in [5] and in test [9] was “inactive” in each case. The Potency result in [10], in test [11], in [12], in [13], in [17] and in test [18] was “inactive” each time. In addition, the result in [6] was inactive.
Turning to `Cc1ccc(S(=O)(=O)O)cc1`, the Potency entry in test [1], in test [2], in test [3], in [4], in test [5] and in test [9] was “inactive” in each case. Also, the Potency entry in test [10], in [19], in [11] and in test [12] was “inactive” in each case. In [6], the compound was called inactive.
